For six compounds, composite z-score and z-score results are on record in PubChem BioAssay.

Assay [1] is described as follows: compounds binding Alexa647 anti-His antibody – biochemical, small-molecule microarray, 635 nm fluorescence, artefact control for SMM control protein annotation, primary screen (AID 1128).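 Note: score merges feature fluorescence with signal-to-noise for each printed compound spot.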 To be noted: higher = more signal.
Assay [2] has as its system Human papillomavirus type 1a E7 protein (residues 1-88). The assay is described as follows: HPV1a E7 small-molecule binders, primary screen, biochemical, small-molecule microarray, residues 1-88, 635 nm (AID 1129). To be noted: small-molecule microarray binding, fluorescence 635 nm; higher = more signal.
The target in assay [3] is Focal adhesion kinase 1 (Homo sapiens) (UniProt Q05397). The experiment in a line: PTK2 protein binding on printed compound slides – biochemical, small-molecule microarray, 635/667 nm fluorescence, BSA, DTT, primary screen (AID 1130).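 Note: composite of spot emission at 667 nm and signal to noise over triplicate slides.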 To be noted: 635 nm fluorescence, higher = more signal.
Chain of Focal adhesion kinase 1 (Homo sapiens) (Q05397 whole entry, looked up): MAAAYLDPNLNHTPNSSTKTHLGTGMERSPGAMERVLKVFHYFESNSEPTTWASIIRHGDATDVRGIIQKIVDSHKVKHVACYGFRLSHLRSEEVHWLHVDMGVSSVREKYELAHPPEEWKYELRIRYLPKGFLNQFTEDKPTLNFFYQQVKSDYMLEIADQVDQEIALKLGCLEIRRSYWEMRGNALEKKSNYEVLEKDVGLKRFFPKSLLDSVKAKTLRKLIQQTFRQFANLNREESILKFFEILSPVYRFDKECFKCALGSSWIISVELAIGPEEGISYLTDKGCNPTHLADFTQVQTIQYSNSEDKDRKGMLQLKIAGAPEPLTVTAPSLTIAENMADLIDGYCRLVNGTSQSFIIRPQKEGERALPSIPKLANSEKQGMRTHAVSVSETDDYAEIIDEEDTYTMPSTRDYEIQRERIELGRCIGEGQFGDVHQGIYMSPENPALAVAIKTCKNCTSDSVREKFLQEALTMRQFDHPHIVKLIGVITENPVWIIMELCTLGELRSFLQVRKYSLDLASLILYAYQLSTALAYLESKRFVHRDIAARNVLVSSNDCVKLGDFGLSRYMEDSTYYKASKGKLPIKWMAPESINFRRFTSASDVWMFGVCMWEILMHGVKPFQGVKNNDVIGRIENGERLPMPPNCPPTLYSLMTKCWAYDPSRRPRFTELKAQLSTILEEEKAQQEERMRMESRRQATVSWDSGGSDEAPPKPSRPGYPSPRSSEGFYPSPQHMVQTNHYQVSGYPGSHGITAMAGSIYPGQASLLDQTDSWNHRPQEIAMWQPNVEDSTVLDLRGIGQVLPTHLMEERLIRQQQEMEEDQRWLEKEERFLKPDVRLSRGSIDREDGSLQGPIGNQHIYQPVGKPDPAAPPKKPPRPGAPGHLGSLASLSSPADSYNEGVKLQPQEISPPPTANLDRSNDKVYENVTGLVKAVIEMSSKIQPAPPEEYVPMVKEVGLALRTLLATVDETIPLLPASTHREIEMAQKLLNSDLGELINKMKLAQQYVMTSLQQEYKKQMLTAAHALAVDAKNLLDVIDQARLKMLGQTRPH
The test system of assay [4] is Fibrinogen (Alexa647-labelled). The experiment in a line: Alexa647-fibrinogen binding to printed small molecules – biochemical, small-molecule microarray, 635/667 nm fluorescence, artefact control for SMM control-protein annotation, profiling panel (AID 1131).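 Note: z-score merges 667 nm fluorescence with per-spot signal-to-noise over triplicate slides.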 The conditions noted are these: fibrinogen-A647 binding fluorescence, higher = more signal.
The target of assay [5] is Follistatin (Homo sapiens) (UniProt P19883). The assay is described as follows: FST protein binding to printed compounds – biochemical, small-molecule microarray, 635/667 nm fluorescence, primary screen (AID 1132). The conditions noted are these: 635 nm fluorescence, higher = more signal.
Chain of Follistatin (Homo sapiens) (P19883 whole entry, looked up): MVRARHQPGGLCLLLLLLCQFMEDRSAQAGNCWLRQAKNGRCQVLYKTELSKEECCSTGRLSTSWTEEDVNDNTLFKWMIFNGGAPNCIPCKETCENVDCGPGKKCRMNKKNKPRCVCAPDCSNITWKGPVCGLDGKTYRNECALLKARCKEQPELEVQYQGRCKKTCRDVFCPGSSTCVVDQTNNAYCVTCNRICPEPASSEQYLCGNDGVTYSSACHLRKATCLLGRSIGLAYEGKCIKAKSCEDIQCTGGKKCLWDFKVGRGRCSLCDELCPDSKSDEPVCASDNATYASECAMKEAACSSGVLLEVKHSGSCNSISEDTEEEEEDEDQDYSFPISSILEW
For assay [6], the target named is Fibroblast growth factor 2 (Homo sapiens) (UniProt P09038). The assay is described as follows: basic fibroblast growth factor binding to printed compounds – biochemical, small-molecule microarray, 635/667 nm fluorescence, primary screen (AID 1133). To be noted: FGF2, fluorescence 635/667, higher = more signal.
Chain of Fibroblast growth factor 2 (Homo sapiens) (P09038 whole entry, looked up): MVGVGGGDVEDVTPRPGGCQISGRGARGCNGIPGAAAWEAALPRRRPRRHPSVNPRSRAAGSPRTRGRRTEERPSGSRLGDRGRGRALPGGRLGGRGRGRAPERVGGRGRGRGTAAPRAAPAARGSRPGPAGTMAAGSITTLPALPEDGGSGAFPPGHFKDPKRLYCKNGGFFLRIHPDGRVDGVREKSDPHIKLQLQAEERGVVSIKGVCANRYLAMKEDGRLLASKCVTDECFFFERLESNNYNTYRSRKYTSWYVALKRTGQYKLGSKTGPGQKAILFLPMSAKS
Assay [7] in a line: JC-1 mitochondrial potential readout, lung cancer cells – cell-based, A549, JC-1 fluorescence, basal, 24 h, 100 nL, profiling panel (AID 1138).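 Note: A549 lung adenocarcinoma cells under basal conditions with no added stimulus; test concentration not given here.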 The conditions noted are these: higher = more signal.
The test system of another assay is Lefty1. The assay is described as follows: Lefty1 protein binding to printed compounds – biochemical, small-molecule microarray, 635/667 nm fluorescence, primary screen (AID 1139). The conditions noted are these: fluorescence 635/667, higher = more signal.
Assay [8] deals with wheat germ agglutinin (Triticum aestivum), Alexa647-labelled. The assay is described as follows: Alexa647-WGA lectin binding to printed small molecules – biochemical, small-molecule microarray, 635/667 nm fluorescence, artefact control for SMM control-protein annotation, profiling panel (AID 1140).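 Note: score merges 667 nm feature emission with signal to noise over triplicate slides.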 The conditions noted are these: WGA-A647 binding, 635 nm fluorescence, higher = more signal.

Assay [9] concerns the target Luciferin 4-monooxygenase (Photinus pyralis) (UniProt P08659). The experiment in a line: inhibition of purified Photinus pyralis luciferase – biochemical, luminescence, purified enzyme, 2006 set, primary screen (AID 1141).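 Note: cell-free assay with purified firefly luciferase at 100 ng per well in PBS; test concentration not given here.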 The conditions noted are these: purified firefly luciferase, SteadyGlo luminescence, 30 min; higher = more signal, called active from +8 up or from −8 down.

The subject of assay [10] is Wnt5a (protein binding on small-molecule microarray). The assay is described as follows: small molecules binding Wnt5a protein – biophysical, small-molecule microarray, 635/667 nm fluorescence, primary screen (AID 1142).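 Note: fluorescence read at 667 nm with signal to noise per printed feature.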 The conditions noted are these: 635 nm fluorescence, higher = more signal.
Assay [11] in a line: ATP-based viability of Huh7 replicon cells – cell-based, CellTiter-Glo luminescence, basal, 48 h, cytotoxicity control for HCV replication inhibitor project, primary screen (AID 1143).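 Note: Huh7 hepatoma cells carrying a hepatitis C replication reporter with no stimulus; test concentration not given here.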 The conditions noted are these: higher = more signal, called active from +8 up or from −8 down.
A short description of assay [12]: Pseudomonas biofilm growth suppression – PAO1 strain, BacTiter-Glo luminescence, LB-PBS, primary screen (AID 1144). The conditions noted are these: P. aeruginosa PAO1 biofilm, 12 h, higher = more signal.
Assay [13] can be described thus: basal CRE-LacZ reporter activity in PC12 – cell-based, unstimulated, primary screen (AID 1145). To be noted: no forskolin, luminescence, 4.5 h, higher = more signal, called active from +8 up or from −8 down.
A short description of assay [14]: forskolin-driven CRE-LacZ activity in PC12 – cell-based, CRE-LacZ reporter, forskolin-stimulated, primary screen (AID 1146).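 Note: PC12 cells with 6xCRE LacZ reporter stimulated by forskolin 10 µM; beta-galactosidase reporter signal reflecting CREB driven transcription.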 The conditions noted are these: luminescence, 4.5 h, higher = more signal, called active from +8 up or from −8 down.
Assay [15] addresses Streptavidin (Streptomyces avidinii) (UniProt P22629). The assay is described as follows: compounds binding control protein streptavidin – biophysical, small-molecule microarray, 635/667 nm fluorescence, artefact control for SMM compound annotation, primary screen (AID 1147).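 Note: signal reflects streptavidin binding to arrayed compounds as a control protein.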 To be noted: higher = more signal.
Assay [16] in a line: probe aInhba binding on compound microarray – biochemical, small-molecule microarray, 635/667 nm fluorescence, primary screen (AID 1148).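 Note: score merges 667nm spot fluorescence with signal-to-noise for antibody binding to printed compounds.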 The conditions noted are these: higher = more signal.
The target of assay [17] is Torsin-1A (Homo sapiens) (UniProt O14656). The assay is described as follows: TOR1A wild-type binding on microarray – cell lysate, small-molecule microarray, lysate, 635/667 nm, primary screen (AID 1149). The conditions noted are these: COS7 hTOR1A-WT lysate, 635 nm fluorescence, higher = more signal.
Chain of Torsin-1A (Homo sapiens) (O14656 whole entry, looked up): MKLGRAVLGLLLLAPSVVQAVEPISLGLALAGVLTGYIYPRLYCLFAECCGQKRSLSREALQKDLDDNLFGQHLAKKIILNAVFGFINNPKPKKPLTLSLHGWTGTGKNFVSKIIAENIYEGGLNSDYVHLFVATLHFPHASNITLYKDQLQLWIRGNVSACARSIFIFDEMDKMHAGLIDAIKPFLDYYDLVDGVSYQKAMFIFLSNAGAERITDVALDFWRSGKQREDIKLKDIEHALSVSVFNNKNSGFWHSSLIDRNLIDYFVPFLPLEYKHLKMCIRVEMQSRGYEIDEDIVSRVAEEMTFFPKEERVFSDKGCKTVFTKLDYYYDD
Assay [18] has the same target. The experiment in a line: torsin A mutant lysate binding on microarrays – cell lysate, small-molecule microarray, COS7 lysate, 635/667 nm fluorescence, primary screen (AID 1150).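 Note: score pools 667 nm emission and signal to noise measuring lysate protein binding.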 To be noted: COS7 hTOR1A mutant lysate, 635 nm fluorescence, higher = more signal.
Assay [19] concerns Sonic hedgehog protein (Shh). The assay is described as follows: Sonic hedgehog microarray binding compounds – biochemical, small-molecule microarray, 635/667 nm fluorescence, primary screen (AID 1151).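 Note: Shh protein binding to compounds spotted on small-molecule microarray slides; score combines spot fluorescence intensity with signal-to-noise across triplicate slides.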 To be noted: 635 nm fluorescence, higher = more signal.

Calls of active or inactive are those of the source. Unless noted, the rule behind the calls is not given here.

Chain of Luciferin 4-monooxygenase (Photinus pyralis) (P08659 whole entry, looked up): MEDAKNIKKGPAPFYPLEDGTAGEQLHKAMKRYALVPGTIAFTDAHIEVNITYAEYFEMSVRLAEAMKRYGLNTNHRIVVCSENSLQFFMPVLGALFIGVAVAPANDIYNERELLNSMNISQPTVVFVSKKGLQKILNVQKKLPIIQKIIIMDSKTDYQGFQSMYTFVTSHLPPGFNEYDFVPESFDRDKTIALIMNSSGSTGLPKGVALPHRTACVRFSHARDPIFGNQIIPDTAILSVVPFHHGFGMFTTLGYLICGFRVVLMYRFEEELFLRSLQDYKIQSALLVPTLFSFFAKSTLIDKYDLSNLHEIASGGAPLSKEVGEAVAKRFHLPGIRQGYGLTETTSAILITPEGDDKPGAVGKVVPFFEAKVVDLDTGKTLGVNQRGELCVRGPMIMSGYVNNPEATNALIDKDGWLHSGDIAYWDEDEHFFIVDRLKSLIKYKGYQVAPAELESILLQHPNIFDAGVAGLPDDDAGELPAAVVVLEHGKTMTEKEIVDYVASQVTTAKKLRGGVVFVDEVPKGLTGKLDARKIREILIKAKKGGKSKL
Chain of Streptavidin (Streptomyces avidinii) (P22629 whole entry, looked up): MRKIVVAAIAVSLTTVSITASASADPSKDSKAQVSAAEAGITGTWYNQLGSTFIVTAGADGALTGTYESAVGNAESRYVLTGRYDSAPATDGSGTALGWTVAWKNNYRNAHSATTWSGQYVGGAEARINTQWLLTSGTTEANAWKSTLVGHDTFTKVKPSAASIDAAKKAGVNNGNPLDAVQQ

In the case of `COC(=O)c1ccc(C#CC(NP(=O)(c2ccccc2)c2ccccc2)c2ccccc2)cc1` (centres undefined), the composite z-score in assay [1] is 0.15; in assay [2] it was 1.18; in assay [3], 0.671; in [4], 0.963; in assay [5] it was 1.41; in [6], -0.0037. Also, the composite z-score was 0.468 in the assay with Lefty1; 1.43 in [8]; -0.0176 in assay [10]; 2.13 in [15]; 0.103 in assay [16]; -0.497 in the assay with Torsin-1A (Homo sapiens) [17]. The composite z-score is -0.199 with Torsin-1A (Homo sapiens) [18] and 0.918 in [19]. Also, the z-score in assay [7] was 1.53; in assay [9], 0.853 (inactive); in assay [11], -0.351 (inactive); in assay [12], 0.107 (inactive); in [13], -0.372 (inactive); in assay [14], 1.24 (inactive).

For `CCOC(=O)C[C@H]1[C@H](OC(=O)Cc2ccc3c(c2)OCO3)[C@@H](NC(=O)CC(C)C)c2cc(OCCCO)ccc2N1C(=O)c1ccccc1`, the composite z-score in assay [1] was -0.314; in assay [2] it was 0.157; in assay [3], 0.344; in [4], 0.165; in assay [5] it was 0.45; in [6] it was 0.503. Moreover, the composite z-score with Lefty1 was 0.492; in [8] it was 0.0122; in assay [10], 0.416; in assay [15] it was -0.195; in assay [16], 0.126; in the assay with Torsin-1A (Homo sapiens) [17], -0.155. Further, the composite z-score with Torsin-1A (Homo sapiens) [18] worked out at 0.287; in assay [19], 0.526. Besides, the z-score in assay [7] is 1.91; in assay [9] it was -1.26 (inactive); in assay [11], -0.957 (inactive); in assay [13], 0.162 (inactive); in [14], -1.48 (inactive).

On to `C=CCN1C(=O)[C@@]2(Cc3ccccc3)N=C(c3ccc(OCCCO)cc3)O[C@H]2c2ccccc21`, for which the composite z-score in assay [1] was 1.69; in [2] it was 1.23; in assay [3], 0.665; in assay [4], 0.578; in [5] it was 1.39; in assay [6], 1.08. Moreover, the composite z-score came to 0.398 with Lefty1; 0.648 in assay [8]; 0.358 in assay [10]; 0.653 in assay [15]; 0.346 in assay [16]; 0.238 in the assay with Torsin-1A (Homo sapiens) [17]. In addition, the results for the composite z-score (with Torsin-1A (Homo sapiens) [18]; in assay [19]) were 1.56 and 1.28, respectively. Moreover, the z-score in assay [7] was -0.993; in assay [9], -5.51 (inactive); in [11], -1.81 (inactive); in [12] it was 0.294 (inactive); in assay [13] it was 1.07 (inactive); in assay [14], -0.984 (inactive).

Consider `C=C(COC)C(=O)CC[C@H](OC(=O)c1ccccc1-c1ccccc1C(=O)O)c1cccc(OCCO)c1`, for which the composite z-score in assay [1] was 2.49; in assay [2], 1.27; in assay [3], 0.403; in assay [4], -0.46; in assay [5] it was 1.56; in assay [6], 2.11. In addition, the composite z-score in the assay with Lefty1 is 1.65; in [8] it was -0.496; in [10], 2.01; in assay [15], -1.8; in assay [16], -0.0332; with Torsin-1A (Homo sapiens) [17], 2.33. For the same compound, the results for the composite z-score (with Torsin-1A (Homo sapiens) [18]; in assay [19]) were 2.6 and 2.34, respectively. For the same compound, the z-score in assay [7] is -1.02; in assay [9], -4.13 (inactive); in assay [11], -8.1 (active); in [12], -0.805 (inactive); in assay [13], 0.102 (inactive); in [14], 0.683 (inactive).

As to `CC(C)(C)OC(=O)CC[C@]1(C(=O)N2CCCCC2)N=C(c2ccc(OCCCO)cc2)O[C@H]1c1ccccc1`, the composite z-score in assay [1] stood at 1.81; in assay [2], 1.2; in assay [3] it was 0.717; in assay [4], 0.985; in assay [5] it was 1.24; in assay [6] it was 1.15. Further, the composite z-score with Lefty1 is 1.01; in [8], 1.27; in assay [10] it was 0.836; in assay [15], 2.08; in assay [16], -0.0112; with Torsin-1A (Homo sapiens) [17], 1.68. Further, the composite z-score worked out at 1.04 with Torsin-1A (Homo sapiens) [18] and 1.19 in assay [19]. Moreover, the z-score is 1.98 in assay [7]; -2.85 (inactive) in assay [9]; -3.16 (inactive) in assay [11]; 0.418 (inactive) in [12]; 1.55 (inactive) in assay [13]; -1.85 (inactive) in assay [14].

On to `CCc1cccc(NC(=O)O[C@H]2[C@H](OC(=O)Nc3ccccc3)[C@@H](OC(=O)Nc3ccccc3)[C@@H](OC)O[C@@H]2CO)c1`, for which the composite z-score in [1] stood at 0.51; in [2], 1.29; in [3], 0.497; in [4] it was 0.978; in assay [5] it was 1.4; in assay [6], 0.786. Further, the composite z-score was 0.937 in the assay on Lefty1; 0.966 in [8]; 0.73 in assay [10]; 0.39 in assay [15]; 0.0785 in [16]; 2.73 with Torsin-1A (Homo sapiens) [17]. For the same compound, the results for the composite z-score (in the assay with Torsin-1A (Homo sapiens) [18]; in assay [19]) were 0.896 and 1.72, respectively. In addition, the z-score in assay [7] was -1.47; in assay [9] it was 0.846 (inactive); in assay [11], -5.6 (inactive); in [12] it was -0.944 (inactive); in [13], 0.344 (inactive); in [14] it was -1.9 (inactive).
